Molecules are shown by their SMILES. The whole screen tested about 48,000 compounds, of which about 13,000 (27%) showed an effect of 50% or more. The list shows a part of the results.

The test has as its system Wolbachia pipientis. Description: Anti-Wolbachia Cell-Based Screen. The format is functional. Also on record: scale not given: in the data most compounds retested in dose-response had high values. To be noted: 5 µM.
With `O=C(CC(F)(F)F)N1CCC2(CCCN(c3nncs3)C2)C1` (stereo not drawn), the “Percent Effect” value is given as -11.31%.
On to `O=S(=O)(NCCSc1nncn1C1CC1)c1ccccc1`, for which the “Percent Effect” value is 13.46%.
For the compound `CNC(=O)NCC1CCC2(CCN(C(=O)c3ccccn3)CC2)CO1.O=C(O)C(F)(F)F` (stereo not drawn), the “Percent Effect” value was found to be 105.2%.
Consider `COc1cccc(CC(=O)N2CC[C@@H](OC)[C@@H]2Cc2cccnc2)c1.O=C(O)C(F)(F)F`, for which the “Percent Effect” value turned out to be 137.5%.
For the compound `COCC(=O)N1CCc2nc(-c3cnccn3)nc(O)c2C1`, the “Percent Effect” value was 104.8%.
Take `CCn1nccc1CNC(=O)C1CC1`: the “Percent Effect” value is listed as 8.516%.
With `Cc1ccc(S(=O)(=O)N2CCC(Oc3ccccn3)CC2)c(C)c1`, the “Percent Effect” value is 1.938%.
`CC(=O)N1CCCC2(C1)CN(c1ncc(C)cn1)CCO2.O=C(O)C(F)(F)F` (stereo not drawn): the “Percent Effect” value is -4.18%.
In the case of `COCCN1C(=O)CC[C@]12CC[C@@H](NCc1cccnc1OC)CC2.O=C(O)C(F)(F)F.O=C(O)C(F)(F)F`, the “Percent Effect” value was -1.329%.
Turning to `CNC(=O)c1ccc(C(=O)N2CCCC2c2cnn(C)c2)cn1` (stereo not drawn), the “Percent Effect” value is 5.729%.
For `CC(C)(C)c1cnc(CN2CCC(c3ccnn3CCO)CC2)o1`, the “Percent Effect” value is recorded as -7.147%.
As for `CC(c1ccc(Cl)cc1)N1CCN(CCCS(C)(=O)=O)CC1` (stereo not drawn), the “Percent Effect” value was -1.134%.
In the case of `CCOC(=O)CC(C)Nc1nc(C(C)(C)C)nc2c1cnn2C` (stereo not drawn), the “Percent Effect” value turned out to be -7.754%.
Under `Cn1c(CN2CCOCC2)nnc1C1CCCN(CC(N)=O)C1` (stereo not drawn) stands -18.54%; under `O=C(CCC1CCCC1)N1CCC(O)(C(F)(F)F)C1` (stereo not drawn), -0.53%.
Consider `CC(C)CC(CCO)CNC(=O)N1CCCC1(C)C` (stereo not drawn), for which the “Percent Effect” value was -11.2%.
Take `CC(C)(C)c1nnc(CN2CCCC(Cn3cncn3)C2)o1` (stereo not drawn): the “Percent Effect” value is given as 3.207%.
Take `CC1CCN(CCNC(=O)C2CCN(C(=O)C3CC3)CC2)CC1`: the “Percent Effect” value was 7.892%.
`Cc1ccccc1CCC(=O)N1CCc2ncnc(NCCO)c2CC1`: the “Percent Effect” value is -0.3127%.
In the case of `O=S1(=O)CCC(n2nc(COc3ccccc3)nc2-c2cnccn2)C1` (stereo not drawn), the “Percent Effect” value worked out at -50.17%.
For `Cc1nc(C2(NCc3ccc(C#N)cc3F)CCCC2)no1`, the “Percent Effect” value is recorded as 14.6%.
Turning to `CC(C)Oc1cccc(F)c1C(C(=O)O)N(C)Cc1ccon1` (stereo not drawn), the “Percent Effect” value is -4.815%.
Consider `NC(=O)C1CCN(C(=O)c2cccc(OCc3cscn3)c2)CC1`, for which the “Percent Effect” value is -9.747%.
Under `Cc1ccsc1CN(C)c1nc2c(cnn2C(C)(C)C)c(=O)[nH]1` stands -15.84%; under `CCn1nc(C)c2nc(C(C)C)nc(N3CCCCC3)c21`, -10.35%; under `CNC(=O)c1cc(OC)c(OC)cc1N(C)S(C)(=O)=O`, -22.7%.
Under `Cc1c(C(=O)N2CCC2(C)C)nnn1-c1cccc2cnccc12` stands 16.96%; under `CC(C(=O)NC1CCCCC1)N1CCc2[nH]nc(C(F)(F)F)c2C1` (stereo not drawn), -5.733%.
Take `Cc1c(C(=O)NCC(C)(C)S(C)(=O)=O)cccc1-c1ccccn1`: the “Percent Effect” value is listed as 90.41%.
Under `O=S1(=O)C[C@@H]2[C@H](C1)N(Cc1ncc[nH]1)CCN2CCCc1ccccc1` stands 97.44%; under `COc1cc(C(=O)N(Cc2cnn(C)c2)C(C)C)ccc1C`, 113.7%; under `CCCNC(=O)COc1cc(C)c2c(C)nn(-c3ccccc3)c2n1`, 102.4%.
With `Cc1ccc(-n2cc(CN3CCOCC(CN(C)C)C3)cn2)cc1C` (stereo not drawn), the “Percent Effect” value was -29.82%.
`O=C(NCc1ccco1)[C@@H]1COC[C@H]2CN(c3ncc(F)cn3)C[C@H]21.O=C(O)C(F)(F)F`: the “Percent Effect” value was 0.4075%.
Regarding `CN1CC(c2ccccc2)CC12CCN(C(=O)c1ccc(Cl)cc1)CC2` (stereo not drawn), the “Percent Effect” value came to -14.14%.
Regarding `CN(Cc1ccc(-n2cccn2)cc1)c1cc(N)nc(N)n1`, the “Percent Effect” value is given as -3.397%.
Consider `COC(=O)N1CC(C)=C(C)CN1C(=O)Nc1ccc(Cl)cc1`, for which the “Percent Effect” value is reported as 87.33%.
Take `CC(=O)NCCc1ccc(S(=O)(=O)N(C)C(C)CC(C)C)s1` (stereo not drawn): the “Percent Effect” value was determined as 2.114%.
As for `Cc1cn(CC(=O)NC2CCN(C(C)C)CC2)c2ccccc12`, the “Percent Effect” value was -15.19%.
Under `COCC(O)CN(C)c1ccnc2cc(Br)ccc12` (stereo not drawn) stands 92.3%.
Under `Cc1nc(C)n(CC2CN(CCC(=O)N3CCCCC3)CCO2)n1` (stereo not drawn) stands 110.4%; under `CCC1CCCCN1C(=O)Cn1nc(-c2ccc(C)s2)cc(N)c1=O` (stereo not drawn), 132.6%.
Turning to `Cc1ccc(CN2CCN(c3nc4c(s3)c(C)nn4C)C(C)C2=O)cc1` (stereo not drawn), the “Percent Effect” value amounted to -1.858%.
For the compound `CCNc1cc2c(nn1)CCN(C(=O)c1ccnc(N(C)C)c1)C2`, the “Percent Effect” value is given as -3.48%.
For the compound `CC(C)CS(=O)(=O)Nc1ccc([C@H]2OCC(=O)N[C@@H]2CO)cc1`, the “Percent Effect” value is -5.323%.
For the compound `CC(NC(=O)CCCOc1ccccc1Cl)c1ccncc1` (stereo not drawn), the “Percent Effect” value is on record as -5.122%.
On to `Nc1cnc(-c2ccc(F)cc2Cl)cn1`, for which the “Percent Effect” value is on record as 2.9%.
With `COc1ccc(C(C)N2CCC(CO)CC2)cc1Cl` (stereo not drawn), the “Percent Effect” value is reported as 2.465%.
Under `COc1cccc(N2CC3(CCN(c4cnccn4)C3)CC2=O)c1` (stereo not drawn) stands -7.581%; under `CN(C)C(=O)[C@]12CCCN(CC3CC3)C[C@H]1CN(c1ccccn1)C2.O=C(O)C(F)(F)F.O=C(O)C(F)(F)F`, 89.5%; under `CN(CC1(CO)CCC1)C(=O)c1cc(COc2ccccc2F)[nH]n1`, 109.5%.
`CNS(=O)(=O)c1cccc(C(C)NCc2ccncc2)c1` (stereo not drawn): the “Percent Effect” value is -20.6%.
Under `Cc1ccc(Cn2ccc(NS(C)(=O)=O)n2)cc1` stands -11.54%.
Under `C[C@@H]1CN(Cc2cccc(F)c2)C[C@]12CCN(Cc1cccnc1)C2=O.O=C(O)C(F)(F)F.O=C(O)C(F)(F)F` stands 107.3441%; under `CC(=O)NCC(=O)N(CCN1CCOCC1)Cc1ccco1`, -7.485%.
Under `Fc1ccc(CC2CCN(Cc3nccs3)CC2)cc1` stands 16.43%; under `CCC(O)CN(Cc1ccccc1)S(=O)(=O)c1cnc(C)s1` (stereo not drawn), -9.422%.
With `CC(C)c1cccc(-n2cc(O)c(C(=O)NCCC(=O)N(C)C)n2)c1`, the “Percent Effect” value is listed as -3.512%.
As for `O=C(NC[C@H]1OC[C@@H]2CCN(C3CCOCC3)C[C@@H]21)c1ccncc1.O=C(O)C(F)(F)F.O=C(O)C(F)(F)F`, the “Percent Effect” value was -8.097%.
For `COCC(=O)N1CCc2c(nnn2C)C1COCCN1CCCC1.O=C(O)C(F)(F)F` (stereo not drawn), the “Percent Effect” value is -0.9958%.
In the case of `Cn1cc(C2CCCN2C(=O)Cc2coc(-c3ccccc3)n2)cn1` (stereo not drawn), the “Percent Effect” value is on record as -3.572%.
Under `CSc1nc2ncc3c(=O)n(C)ccc3n2n1` stands 108.2%; under `CC(C)(O)CCc1cccc(C(=O)NCc2cnn3cccnc23)c1`, 6.543%.

(Values after ChEMBL document CHEMBL3988442, “University of Dundee, Small-Polar-MMV Screening Library” (2021).)
